For 113 compounds, inhibition results are on record in PubChem BioAssay AID651660 (Broad Institute, 2012).

Several values for one entry are separate records, joined by “and”; a condition that tells them apart may be missing. Identical values can stand only once. The whole screen tested about 1,900 compounds, of which about 15 (0.8%) were called active. Only a selection was taken, and actives are over-represented in it overall. Values without a mark were called inactive.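 Rule for the calls: active = every replicate shows at least 50% inhibition; inconclusive = mean inhibition at least 50% but some replicate below; inactive = the rest.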

Sequence of DNA repair protein RAD52 homolog (Homo sapiens) (P43351 whole entry, looked up): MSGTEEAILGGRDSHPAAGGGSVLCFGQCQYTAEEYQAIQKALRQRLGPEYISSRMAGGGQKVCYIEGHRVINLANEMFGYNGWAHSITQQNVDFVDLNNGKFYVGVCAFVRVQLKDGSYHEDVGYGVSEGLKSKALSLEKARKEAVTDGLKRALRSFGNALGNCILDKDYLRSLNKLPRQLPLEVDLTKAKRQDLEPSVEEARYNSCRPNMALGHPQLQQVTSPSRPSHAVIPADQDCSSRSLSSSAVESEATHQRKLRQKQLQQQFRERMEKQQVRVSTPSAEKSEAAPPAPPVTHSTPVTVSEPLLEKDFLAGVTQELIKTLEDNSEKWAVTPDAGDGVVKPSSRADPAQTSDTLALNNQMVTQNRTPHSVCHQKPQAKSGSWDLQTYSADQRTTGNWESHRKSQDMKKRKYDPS

The experiment concerns the target DNA repair protein RAD52 homolog (Homo sapiens) (UniProt P43351). Put plainly: RAD52 ssDNA annealing inhibitors, primary screen, biochemical, FRET, single point (AID 651660).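 Note: 0% = median of neutral control wells and 100% = median of positive control wells.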 The following applies: Recombinant RAD52 ssDNA annealing, FRET fluorescence, 30 min; at 18.7 µM; active compounds read high.
For orientation: inhibition means the change of the read-out against control, counted positive when it falls. In the case of `COc1ccc(/C=C(/C#N)c2cccnc2)cc1OC`, the inhibition was -8.25%. With `COc1c2ccoc2nc2c(OC)cccc12`, the inhibition was 10.6%. For `CC[C@H](CO)NCCN[C@H](CC)CO`, the inhibition is -5.2%.

As to `COCCNC(=O)CSc1ccc(Cl)cc1`, the inhibition is -17.2%. As for `Cc1nc(NCc2ccco2)c(C#N)c2c1COC(C)(C)C2`, the inhibition was -36.8%.

Take `N=C1C(c2ccccc2)=C(O)CN1CCCO`: the inhibition is -1.52%.

For `Cc1c(NC(=O)c2cccs2)cccc1[N+](=O)[O-]`, the inhibition was 0.122%. On to `CC1(C)OC2OC(C(=O)N/N=C/c3ccccc3F)C3OC(C)(C)OC3C2O1` (stereo not drawn), for which the inhibition is -8.91%.

`CC(NC(=O)OCc1ccccc1)C(=O)N1CC(O)CC1C(=O)O` (stereo not drawn): the inhibition was -5.77%. With `CCn1c(O)c(/C=C2\C=Nc3ccccc32)sc1=O`, the inhibition is 8.58%. For `Cn1c(=O)[nH]c(=O)c2c1ncn2CCN1CCOCC1`, the inhibition is -9.6%. Regarding `OC12CCCCC1C(c1ccc3c(c1)OCO3)N(Cc1cccc(F)c1)CC2` (stereo not drawn), the inhibition was -0.832%. With `CC(=O)N1CC2(C)CN(C(C)=O)CC(C)(C1)C2` the figure was -4.54%; with `COc1ccc(NC(=O)CC(c2ccccc2)c2ccco2)cc1` (stereo not drawn), -8.33%.

Turning to `Cc1ccc2[nH]c(=O)c(Cc3ccccc3)c(O)c2c1`, the inhibition was -9.59%. For `S=C(NCCOCCOCCNC(=S)Nc1ccccc1)Nc1ccccc1`, the inhibition was 4.23%.

`CC(C)CC(NC(=O)CNC(=O)C1O[C@@H]2OC(C)(C)O[C@@H]2[C@H]2OC(C)(C)O[C@@H]12)C(=O)O` (stereo partly drawn): the inhibition is -7%. `COc1ccc2c(c1)[N+](C)(C)C(C)(C)C=C2C`: the inhibition was 2.05%. As to `COC(=O)C1=CN(Cc2cccs2)C=C(C(=O)OC)C1c1cccc(Cl)c1`, the inhibition was 11.7%. As to `COc1ccc(N2C(=O)[C@@H]3Cc4ccccc4CN3C2=O)cc1`, the inhibition is -7.83%. As to `COc1cccc2c(O)cc(=O)n(C)c12`, the inhibition is 6.83%. As for `C/C(=N\N=C1\NC(=O)C(CC(=O)Nc2ccc(Cl)cc2)S1)c1ccco1` (stereo not drawn), the inhibition was -15.6%.

Regarding `O=C(OCC1OC2OC3(CCCCC3)OC2C2OC3(CCCCC3)OC12)c1ccccc1` (stereo not drawn), the inhibition is -6.56%.

With `COc1cc(COc2ccc3c(C)c(Cc4ccccc4)c(=O)oc3c2)cc(OC)c1OC`, the inhibition is -0.647%. As for `O=C1Cc2ccccc2C(c2ccccc2)N1` (stereo not drawn), the inhibition is -8.11%. Take `COC(=O)c1cc(OC)c(OC)c(OC)c1[N+](=O)[O-]`: the inhibition is -11.8%. As for `Nc1ccc2[nH]ncc2c1`, the inhibition was 59.5% (active). As for `CCN(CC)CCCNC(=O)C1c2ccccc2Oc2ccccc21`, the inhibition is 4.59%. Consider `C1CCC(C(CC2CCCCN2)C2CCCCC2)CC1` (stereo not drawn), for which the inhibition is 62.5% (active). With `CCC1CCc2c(sc(NC(=O)c3cccnc3)c2C(N)=O)C1` (stereo not drawn) the figure was -5.46%; with `NC(=O)[C@@H]1[C@@H]2C(=O)N(c3ccc(F)cc3)C(=O)[C@@H]2[C@H]2C=Cc3ccccc3N21`, -124%; with `COc1cc(CC(=O)NCCc2ccc(S(N)(=O)=O)cc2)cc(OC)c1OC`, -2.62%. For `CC(CN1c2ccccc2Sc2ccccc21)N(C)C` (stereo not drawn), the inhibition is 7.73%. Regarding `CCc1cc(/C(Cc2ccccn2)=N\O)c(O)cc1O`, the inhibition is -33.7%. On to `Cc1ccc(C2CC(=O)C(C=NCCN3CCN(C(=S)Nc4ccccc4)CC3)=C(O)C2)cc1` (stereo not drawn), for which the inhibition was 4.06%.

As to `O=C(NCCCCCc1nc2ccccc2[nH]1)c1ccccc1Cl`, the inhibition was -0.634%. As to `CCN(CC)c1ccc([C@H]2[C@@H]3CCCC[C@]3(O)CCN2CC(=O)NCc2ccco2)cc1`, the inhibition was -20.6%. `Cc1nc(-c2coc3c(CN(C)C)c(O)ccc3c2=O)cs1`: the inhibition was 5.53%. For the compound `OCCN(CCO)c1ccc2ccccc2c1`, the inhibition was -0.71%.

On to `COc1cc(CO)ccc1OCc1nnnn1-c1ccc(C)cc1`, for which the inhibition is 5.41%. For `O=C(CNC(=O)OCc1ccccc1)NC1CCCCCC1`, the inhibition is 0.625%. `CN1CC2CCCC3(C1)C(=O)NC1(CCCCC1)N=C23` (stereo not drawn): the inhibition is -2.27%. In the case of `Cc1ccc2nc(C)c3c(c2c1)OC(C(C)(Cl)Br)C3` (stereo not drawn), the inhibition is 3.5%. With `CN(C)C(=O)CCCCCCCCC(=O)N(C)C`, the inhibition was -13.3%. Consider `O=C(O)c1ccc(-c2ccc(O)c(F)c2)cc1`, for which the inhibition was -3.36%. In the case of `CSCC[C@H](NC(=O)NC1CCCC1)C(=O)O`, the inhibition was -5.4%. `CN(C)CCCN1c2ccccc2Sc2ccccc21`: the inhibition is 7.51%.

With `COC(=O)c1sccc1NC(=O)Nc1ccccc1F`, the inhibition is -4.3%. Turning to `O=C(CCCn1c(=O)oc2ccccc21)N1CCN(c2ccc(F)cc2)CC1`, the inhibition was -3.01%. With `CC(=O)C1=C(O)C(=O)N(Cc2cccnc2)C1c1ccc(C(C)C)cc1` (stereo not drawn) the figure was 0.222%; with `CC1(C)CC(NCc2ccccc2)CCO1` (stereo not drawn), -6.22%; with `COc1ccc(-c2coc3c(CN4CCOCC4)c(O)ccc3c2=O)cc1`, 7.99%. As for `Cc1cccc(Nc2ccccc2C(=O)O)c1C`, the inhibition is -13.3%. With `O=c1oc2c(CN3CCN(CCO)CC3)c(O)ccc2cc1-c1ccccn1` the figure was -38.1%; with `CC1(C)CC(=O)c2cn3c(nc2C1)nc1ccccc13`, -4.04%; with `COc1ccc2c(=O)c(-c3cnn(-c4ccccc4)c3)c(C)oc2c1`, -8.23%.

As to `CC(C)COCC1CC2(CC(C)(c3csc(N)n3)OC2=O)C(=O)O1` (stereo not drawn), the inhibition is -11.3%. On to `CN(C)CCCN1c2ccccc2Sc2ccc(C(F)(F)F)cc21`, for which the inhibition is 29.1%. With `OCCN(Cc1nc(-c2ccc3c(c2)OCO3)no1)Cc1cccs1`, the inhibition was 2.4%. Take `CCCCOc1cc(C(=O)NCCN(CC)CC)c2ccccc2n1`: the inhibition was 8.91% and -1.38%.

Take `COc1ccc(S(=O)(=O)N2CCN(C(=O)COc3ccc4c(C)cc(=O)oc4c3)CC2)cc1`: the inhibition was -4%. With `COc1cc2[nH]c3c(=O)n(CCN4CCOCC4)cnc3c2cc1OC` the figure was 1.23%; with `CC1=C/C(=N\N=C2\NC(=O)C(CC(=O)Nc3ccccc3F)S2)CC(C)(C)C1` (stereo not drawn), -3.25%. With `O=C(OCCNC(=O)c1ccc2ccccc2n1)c1ccc(F)cc1` the figure was 3.05%. On to `Cc1ccc(C2CC(=O)C(C=NCCN3CCN(CC(=O)Nc4cc(C)cc(C)c4)CC3)=C(O)C2)cc1` (stereo not drawn), for which the inhibition was -3.07%. For `COc1ccc(-c2noc(-c3ccccc3-c3ccccc3)n2)cc1`, the inhibition was 2.09%. For the compound `Cc1ccc2c(c1)C(O)(C1COC(C)(C)CC1=O)C(=O)N2C` (stereo not drawn), the inhibition is -1%. Turning to `CSc1ccc2c(c1)N(CCC1CCCCN1C)c1ccccc1S2` (stereo not drawn), the inhibition was 61.6% (active). Consider `c1ccc(Nc2cccc3c(Nc4ccccc4)cccc23)cc1`, for which the inhibition is 51.9% (active).

With `CC(C)CCn1c(N2CCc3ccccc3C2)nc2c1c(=O)[nH]c(=O)n2C`, the inhibition is -3.91%. On to `CCOC(=O)c1ccc2[nH]c(C)c(CCC(C)=O)c(=O)c2c1`, for which the inhibition is 0.469%. With `O=C(CSCc1ccccc1)NCCCN1CCOCC1` the figure was 7.56%; with `CC(OC(=O)c1cc(=O)[nH]c2ccccc12)C(=O)c1ccccc1` (stereo not drawn), 1.44%; with `COc1ccc(NC(=S)NCCc2c[nH]c3ccccc23)cc1`, 7.25%. For the compound `C(=C\c1ccc2ccccc2n1)/c1ccccc1`, the inhibition was 3.46%. With `CC(=O)c1cn(C)c(=O)[nH]c1=O`, the inhibition was -3.65%. In the case of `COc1ccc(-c2noc(CCc3ccccc3)n2)cc1`, the inhibition was -6.01%. As to `Cc1ccc2c(c1)C1(C(=O)N2)N2CCCC2C(C(=O)c2ccc3ccccc3c2)C12C(=O)Nc1ccccc12` (stereo not drawn), the inhibition was 8.82%.

On to `O=C(NCCc1ccccc1)C1CCN(C2CCN(Cc3ccco3)CC2)CC1`, for which the inhibition was -15.9%. Regarding `CCOc1ccc(NC2OC(C)C(O)C(O)C2O)c([N+](=O)[O-])c1` (stereo not drawn), the inhibition was -2.79%. In the case of `CC(C)Oc1ccc(C(CC(=O)O)c2ccc(F)cc2)cc1` (stereo not drawn), the inhibition is -7.3%. In the case of `CC(=O)N(CCC1(C(C)C)CCOC(C)(C)C1)Cc1ccco1` (stereo not drawn), the inhibition was -19%. On to `CC(C)c1ccccc1OCCNC(=S)NC(=O)c1cccnc1`, for which the inhibition is -11.8%.

`OCCN1CCN(CCCN2c3ccccc3Sc3ccc(Cl)cc32)CC1`: the inhibition is 73.4% (active). As to `CCN(CC)CCNc1ccc(CO)c2sc3ccccc3c(=O)c12`, the inhibition was 61.5% (active). Take `O=C(CS(=O)(=O)c1ccccc1)c1ccc2c(c1)OCCO2`: the inhibition is -0.895%. With `COc1cc2cc(C(=O)O)n(C)c2c(OC)c1OC` the figure was -3.98%; with `O=C(c1ccc(O)cc1)c1ccc(O)cc1O`, -19.8%; with `COc1cccc2c1C(=O)O/C2=C/c1ccc2c(c1)OCO2`, -3.05%. Regarding `CCCCc1oc2ccccc2c1C(=O)c1cc(I)c(OCCN(CC)CC)c(I)c1`, the inhibition is 72.2% (active).

As to `CC12CN3CC(C)(CN(C1)C3c1ccc(Br)cc1O)C2` (stereo not drawn), the inhibition is -9.4%. In the case of `O=C(O)CCCNc1ccc(S(=O)(=O)Nc2ccccc2C(=O)O)cc1C(=O)O`, the inhibition was -12.9%. For `O=C(O)c1ccccc1Nc1cccc(C(F)(F)F)c1`, the inhibition was -6.2%.

For `O=C(N/C(=C/C=C\c1ccccc1)C(=O)N1CCOCC1)c1ccc(Br)cc1`, the inhibition was 8.04%. Regarding `COc1ccc(-c2nc(C)c(C(C)=O)n2O)cc1OC`, the inhibition was -4.44%. `CC(=O)NCCCC(=O)NC(CCC(=O)OCc1ccccc1)C(=O)OCc1ccccc1` (stereo not drawn): the inhibition is -10.8%. Take `CC/C(=C(\c1ccc(O)cc1)c1ccc(OCCN(C)C)cc1)c1ccccc1`: the inhibition was 76% (active). With `COc1ccccc1N=CC1=C(O)CC(c2ccccc2)CC1=O` (stereo not drawn), the inhibition is -25.4%. Regarding `COc1ccc(C(CC(=O)N2CCOCC2)C(C)C)cc1` (stereo not drawn), the inhibition is 4.92%. Turning to `COc1cccc(-n2cc(CNCc3c(C(=O)N(C)C)nc4ccc(Cl)cn34)cn2)c1`, the inhibition was -5.77%.

Consider `COC(=O)c1ccc(=O)n(Cc2ccco2)c1`, for which the inhibition is -5.57%. As to `CN(C)CCOC(c1ccccc1)c1ccccc1` (tested in a mixture with another compound), the inhibition is 0.693%. As for `CCN(CC)c1ccc(C2=NNC(=O)CC2C)cc1[N+](=O)[O-]` (stereo not drawn), the inhibition is -0.17%.

As to `Cn1c2ccccc2c2cc(/C=C(\NC(=O)c3ccccc3)C(=O)O)ccc21`, the inhibition is -10.8%. With `CC1CCN(CCOCCOc2ccccc2Br)CC1` the figure was -6.71%; with `CC(=O)N(CCC(Cc1ccccc1)c1ccco1)Cc1ccco1` (stereo not drawn), -17.2%. For `O=C(c1ccc(-c2ccccc2)c(F)c1)C1CCCN(C(=O)c2cncs2)C1` (stereo not drawn), the inhibition was -5.72%.

Turning to `CC(=O)SC1CC2=CC(=O)CCC2(C)C2CCC3(C)C(CCC34CCC(=O)O4)C12` (stereo not drawn), the inhibition was -15.3%. With `OCCOCCN1CCN(C(c2ccccc2)c2ccc(Cl)cc2)CC1` (stereo not drawn) the figure was 7.68%.

With `O=C(CCC(=O)NCCO)NCCO`, the inhibition was 4.45%.

As for `COc1cccc(CN2C(=O)N(C(C)C)C(N(O)C(=O)NC(C)C)C2(C)C)c1OC` (stereo not drawn), the inhibition was 2.14%.

As for `Cc1ccc2nc(N=C(N)N)nc(C)c2c1`, the inhibition was 66.7% (active). With `O=C(CS(=O)(=O)Cc1ccccc1)NCc1ccc2c(c1)OCO2`, the inhibition is 1.08%.
